Data published in PubChem BioAssay.
Some of the results follow. Unmarked numbers belong to inactive results. The source made the active and inactive calls.

What was measured:
[1] = molecular target: Inward rectifier potassium channel 2 (Mus musculus) (UniProt P35561); assay: mouse Kir2.1 channel blockers, retest, confirmation, cell-based, FluxOR thallium flux, duplicate (AID 2032;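 active = Primary-screen hit whose thallium flux fell at least 3 control SD below untreated wells in both duplicates, with normal baseline fluorescence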); conditions: Kir2.1-expressing cells, FluxOR thallium flux fluorescence, at 10 µM; active compounds read low
[2] = nonspecific thallium flux effects in parental HEK293 cells, confirmation, counter-screen for Kir2.1 inhibitor project, cell-based, FluxOR thallium flux, duplicate, single concentration (AID 2105;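 active = dye signal at least 3 control SD above or below untreated wells in both duplicates, raw fluorescence within 3, either direction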); conditions: FluxOR thallium flux fluorescence, at 10 µM; 0% = unstimulated blank wells
[3] = molecular target: Voltage-gated inwardly rectifying potassium channel KCNH2 (Homo sapiens) (UniProt Q12809); assay: hERG channel inhibition, counter-screen for Kir2.1 inhibitor project, cell-based, thallium flux (AID 2236); conditions: hERG-expressing cells, at 10 µM; active compounds read high;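 note: host cells are CHO cells stably expressing hERG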
[4] = molecular target: Potassium channel subfamily K member 9 (Homo sapiens) (UniProt Q9NPC2); assay: KCNK9 channel inhibition, selectivity assay for Kir2.1 inhibitor project, cell-based (AID 2329); conditions: KCNK9-expressing cells, ion flux inhibition, at 10 µM; active compounds read high
[5] = molecular target: Inward rectifier potassium channel 2 (Mus musculus) (UniProt P35561); assay: mouse Kir2.1 channel blockers, Kir2.1 inhibitor project, cell-based, secondary, automated electrophysiology (AID 463252); conditions: Kir2.1 cells, automated patch-clamp current inhibition, at 25 µM; active compounds read high
[6] = nonspecific thallium flux increase in parental CHO-K1, confirmation, counter-screen for KCNQ2 potentiator project, cell-based, FluxOR thallium flux, duplicate (AID 2282;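 active = signal rise of at least 3 SD above the untreated control mean, in both duplicate wells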;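 note: counter screen of KCNQ2 potentiator hits so any rise reflects channel-independent effects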); conditions: parental CHO-K1 cells, FluxOR thallium flux fluorescence; at 10 µM; active compounds read high; zero = vehicle mean+3SD, 100% = vehicle-minus-blank window
[7] = molecular target: Potassium voltage-gated channel subfamily KQT member 1 (Homo sapiens) (UniProt P51787); assay: human KCNQ1 channel potentiation off-target, confirmation, selectivity assay for KCNQ2 potentiator project, cell-based, CHO, FluxOR thallium flux (AID 2283;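 active = fluorescence ratio rise of at least 3 SD of vehicle wells above their mean, in both replicate wells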;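 note: 0% = vehicle mean plus 3 SD and 100% = vehicle minus unstimulated blank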); conditions: CHO KCNQ1 stable, FluxOR thallium flux fluorescence; at 10 µM; active compounds read high; beyond 3SD, as % of vehicle-control signal
[8] = molecular target: Potassium voltage-gated channel subfamily KQT member 2 (Rattus norvegicus) (UniProt O88943); assay: rat KCNQ2 channel potentiators, confirmation, cell-based, CHO, FluxOR thallium flux, duplicate (AID 2287;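 active = fluorescence ratio rising 3 SD or more over the vehicle control mean in both replicates, plus primary screen hit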;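 note: peak minus minimum thallium fluorescence divided by baseline after K/Tl stimulus; 0% = vehicle mean plus 3 SD and 100% = vehicle minus unstimulated blank difference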); conditions: CHO-KCNQ2 cells, FluxOR thallium flux fluorescence; at 10 µM; active compounds read high
[9] = molecular target: Inward rectifier potassium channel 2 (Mus musculus) (UniProt P35561); assay: PubChem AID 2345; conditions: HEK293 Kir2.1, FluxOR thallium flux fluorescence; at 10 µM; active compounds read high;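 note: 0% = vehicle mean plus 3 SD and 100% = vehicle minus no-stimulus blank window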
[10] = molecular target: Potassium voltage-gated channel subfamily KQT member 2 (Rattus norvegicus) (UniProt O88943); assay: potentiators of retigabine-insensitive KCNQ2 W236L, mechanism study for KCNQ2 potentiator project, cell-based, rat KCNQ2 W236L, CHO, automated patch clamp (AID 2558;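 active = current increase at least 3 SD of the untreated controls above them in both duplicate recordings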); conditions: at 25 µM; outcome: automated patch clamp current

Sequence of Inward rectifier potassium channel 2 (Mus musculus) (P35561 whole entry, looked up): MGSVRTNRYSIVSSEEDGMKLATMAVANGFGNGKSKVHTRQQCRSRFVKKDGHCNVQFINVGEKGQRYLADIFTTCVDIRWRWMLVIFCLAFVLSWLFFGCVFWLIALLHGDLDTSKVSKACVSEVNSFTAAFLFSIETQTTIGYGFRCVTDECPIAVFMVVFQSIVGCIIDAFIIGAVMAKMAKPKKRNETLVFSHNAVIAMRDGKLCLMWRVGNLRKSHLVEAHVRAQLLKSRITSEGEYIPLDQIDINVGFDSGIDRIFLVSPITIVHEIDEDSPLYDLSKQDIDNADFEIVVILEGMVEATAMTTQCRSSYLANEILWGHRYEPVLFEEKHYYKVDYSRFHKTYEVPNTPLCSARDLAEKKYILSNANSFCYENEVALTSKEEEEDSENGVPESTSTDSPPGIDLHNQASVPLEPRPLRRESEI
Sequence of Voltage-gated inwardly rectifying potassium channel KCNH2 (Homo sapiens) (Q12809 whole entry, looked up): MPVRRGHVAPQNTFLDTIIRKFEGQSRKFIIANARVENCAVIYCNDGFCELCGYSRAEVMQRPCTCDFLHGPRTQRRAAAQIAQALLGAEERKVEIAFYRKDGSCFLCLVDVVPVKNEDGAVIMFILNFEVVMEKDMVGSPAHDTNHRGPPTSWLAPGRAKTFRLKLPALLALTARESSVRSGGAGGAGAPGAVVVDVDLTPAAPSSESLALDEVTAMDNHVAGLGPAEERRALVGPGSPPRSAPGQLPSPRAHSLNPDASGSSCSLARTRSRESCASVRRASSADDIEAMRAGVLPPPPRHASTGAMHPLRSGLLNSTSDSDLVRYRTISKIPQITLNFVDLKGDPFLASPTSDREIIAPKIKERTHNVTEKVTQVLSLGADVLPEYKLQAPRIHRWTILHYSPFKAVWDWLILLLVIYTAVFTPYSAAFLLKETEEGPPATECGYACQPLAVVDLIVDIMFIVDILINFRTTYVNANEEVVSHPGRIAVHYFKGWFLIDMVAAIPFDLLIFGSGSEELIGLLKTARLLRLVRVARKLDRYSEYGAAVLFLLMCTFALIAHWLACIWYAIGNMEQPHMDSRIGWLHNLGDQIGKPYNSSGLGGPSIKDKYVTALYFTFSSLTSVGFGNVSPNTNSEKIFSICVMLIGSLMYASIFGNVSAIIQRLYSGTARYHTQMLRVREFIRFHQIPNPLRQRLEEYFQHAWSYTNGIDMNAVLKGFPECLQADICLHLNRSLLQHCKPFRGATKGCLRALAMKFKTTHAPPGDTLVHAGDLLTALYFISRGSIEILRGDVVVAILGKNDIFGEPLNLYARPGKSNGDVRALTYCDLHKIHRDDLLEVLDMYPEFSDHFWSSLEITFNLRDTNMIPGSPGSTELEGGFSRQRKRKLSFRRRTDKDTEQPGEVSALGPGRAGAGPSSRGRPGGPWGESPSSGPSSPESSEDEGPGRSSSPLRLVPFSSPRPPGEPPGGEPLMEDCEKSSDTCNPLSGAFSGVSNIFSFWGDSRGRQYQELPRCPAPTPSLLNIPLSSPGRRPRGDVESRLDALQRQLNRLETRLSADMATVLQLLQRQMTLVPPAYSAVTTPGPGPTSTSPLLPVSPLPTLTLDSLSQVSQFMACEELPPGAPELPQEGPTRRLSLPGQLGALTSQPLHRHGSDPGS
Sequence of Potassium voltage-gated channel subfamily KQT member 1 (Homo sapiens) (P51787 whole entry, looked up): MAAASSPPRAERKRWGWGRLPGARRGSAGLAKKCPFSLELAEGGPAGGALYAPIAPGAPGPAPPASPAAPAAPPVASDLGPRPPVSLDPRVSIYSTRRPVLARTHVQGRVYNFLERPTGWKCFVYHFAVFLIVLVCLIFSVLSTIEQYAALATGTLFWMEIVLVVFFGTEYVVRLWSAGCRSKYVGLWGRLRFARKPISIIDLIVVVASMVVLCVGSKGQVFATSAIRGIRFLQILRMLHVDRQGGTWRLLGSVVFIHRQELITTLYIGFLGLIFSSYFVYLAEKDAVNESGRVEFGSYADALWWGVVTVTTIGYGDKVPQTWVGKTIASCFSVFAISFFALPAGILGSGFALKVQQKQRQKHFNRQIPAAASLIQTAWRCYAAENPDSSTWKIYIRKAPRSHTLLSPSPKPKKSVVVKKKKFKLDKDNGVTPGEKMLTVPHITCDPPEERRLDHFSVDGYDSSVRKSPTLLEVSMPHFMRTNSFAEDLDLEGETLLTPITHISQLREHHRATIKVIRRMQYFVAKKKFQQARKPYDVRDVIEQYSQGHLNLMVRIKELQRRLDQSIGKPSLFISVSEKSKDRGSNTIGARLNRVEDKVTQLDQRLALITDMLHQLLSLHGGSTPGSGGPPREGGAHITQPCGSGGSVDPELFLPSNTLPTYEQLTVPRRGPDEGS

## COc1ccc(C(O)(C2CCCCC2)C(CN2CCCC2)c2ccccc2)cc1 (stereo unspecified)
[1]
  Tl flux remaining, % of negative control (active compounds read low): 49% (active)
[2]
  outcome: inactive
[3]
  outcome: inactive
[4]
  outcome: inactive
[5]
  outcome: inactive

## O=C(/C=C/Sc1ncn[nH]1)c1ccc(Cl)cc1
[1]
  outcome: inactive
[2]
  outcome: inactive
[6]
  activity increase over 3SD of controls: -4%
[7]
  activation over 3SD threshold: 0.3% (active)
[8]
  potentiation, less the hit threshold: -17.8%
[9]
  activity over 3SD threshold: -56.5%

## CC1(C)NC(=O)N(CCCCSc2ccc(Cl)cc2)C1=O
[1]
  Tl flux remaining, % of negative control (active compounds read low): 46% (active)
[2]
  outcome: inactive
[3]
  outcome: inactive
[4]
  outcome: inactive
[5]
  inhibition: 40.8% (active)

## S=C(Nc1ccc(Br)cc1)NC1CCN(Cc2ccccc2)CC1
[1]
  Tl flux remaining, % of negative control (active compounds read low): 48% (active)
[2]
  outcome: inactive
[3]
  inhibition: 49% (active)
[4]
  outcome: inactive
[5]
  inhibition: 4.2% (active)

## CCOC(=O)NC(C(F)(F)F)(C(F)(F)F)P(=O)(c1ccccc1)c1ccccc1
[1]
  outcome: inactive
[2]
  outcome: inactive
[6]
  activity increase over 3SD of controls: -3.2%
[7]
  activation over 3SD threshold: -13.6%
[8]
  potentiation, less the hit threshold: -18.1%
[9]
  activity over 3SD threshold: -34.2%

## C=CCc1cc(S(=O)(=O)c2ccc(O)c(CC=C)c2)ccc1O
[1]
  Tl flux remaining, % of negative control (active compounds read low): 40.5% (active)
[2]
  outcome: inactive
[3]
  outcome: inactive
[4]
  inhibition: 79% (active)
[5]
  outcome: inactive

## CCCc1nc2sc3c(c2c(=O)n1NC(=O)CCCl)CCCC3
[1]
  outcome: inactive
[2]
  outcome: inactive
[6]
  activity increase over 3SD of controls: -7%
[7]
  activation over 3SD threshold: 28.9% (active)
[8]
  potentiation, less the hit threshold: 69.9% (active)
[9]
  activity over 3SD threshold: -17.7%
[10]
  outcome: inactive

## CC(C)Cc1nnc(NC(=O)CCc2ccccc2)s1
[1]
  outcome: inactive
[2]
  outcome: inactive
[6]
  activity increase over 3SD of controls: 45% (active)
[7]
  activation over 3SD threshold: -19.5%
[8]
  potentiation, less the hit threshold: -14.9%
[9]
  activity over 3SD threshold: -23.2%

## O=C(Nc1cccc(-c2cscn2)c1)C1CCN(Cc2ccsc2)CC1
[1]
  Tl flux remaining, % of negative control (active compounds read low): 44% (active)
[2]
  outcome: inactive
[3]
  inhibition: 51% (active)
[4]
  outcome: inactive
[5]
  inhibition: 7.1% (active)

## CCCn1c(C2CCCN2c2nc(-c3ccc(C)cc3)cs2)nc2cc(Cl)c(N3CCCCC3)cc21 (stereo unspecified)
[1]
  outcome: inactive
[2]
  outcome: inactive
[6]
  activity increase over 3SD of controls: 12.5% (active)
[7]
  activation over 3SD threshold: -30.1%
[8]
  potentiation, less the hit threshold: -9.8%
[9]
  activity over 3SD threshold: -27.9%
